Source: PubChem BioAssay AID1159580 (chemical genetic matrix, 2015)
Several values for one entry are separate records, joined by “and”; a condition that tells them apart may be missing. Identical values can stand only once. The whole screen tested about 5,500 compounds, of which about 2,000 (36%) were called active. Another 18% or so got no clear call; they are omitted. No stated cut-off is given here; in the data, active means normalized growth mostly below about 0.91 (no sharp cut-off); inconclusive means no clear call, values can overlap the other calls; inactive means mostly above about 0.92. This is one part of the list.

Test: chemical genetic growth profiling, strain panel (AID 1159580);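 further: tested at 20 µM; growth read once vehicle control cultures reached saturation at 30 °C; 1 = growth at the plate median or of vehicle wells; lower values mean less growth of the strain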
Conditions: S. cerevisiae deletion strains, growth OD

Measured: normalized growth

CCCCCCCCCCCCCCCCCCOCC(O)CO (configuration not stated)
inactive: locus YAL013W, strain DEP1, active compounds read low 1.01 | locus YAL021C, strain ccr4, active compounds read low 1.01 | locus YAL026C, strain drs2, active compounds read low 1 | locus YAL030W, strain snc1, active compounds read low 0.991 | locus YBL061C, strain skt5, active compounds read low 0.987 | locus YBR009C, strain hhf1, active compounds read low 0.959 | locus YBR021W, strain FUR4, active compounds read low 1.03 | locus YBR023C, strain chs3, active compounds read low 0.99 | locus YBR171W, strain sec66, active compounds read low 0.999 | locus YBR229C, strain ROT2, active compounds read low 1.01 | locus YBR231C, strain swc5, active compounds read low 0.981 | locus YBR279W, strain paf1, active compounds read low 0.992 | locus YCL011C, strain gbp2, active compounds read low 0.988 | locus YCL016C, strain dcc1, active compounds read low 0.994 | locus YCL029C, strain bik1, active compounds read low 1.01 | locus YCL061C, strain MRC1, active compounds read low 0.996 | locus YCL069W, strain vba3, active compounds read low 0.998 | locus YCR088W, strain abp1, active compounds read low 0.997 | locus YDL005C, strain med2, active compounds read low 0.989 | locus YDL035C, strain GPR1, active compounds read low 1.02 | locus YDL040C, strain nat1, active compounds read low 0.973 | locus YDL074C, strain BRE1, active compounds read low 1.06 | locus YDL101C, strain DUN1, active compounds read low 1.01 | locus YDL185W, strain tfp1, active compounds read low 1.02 | locus YDL192W, strain arf1, active compounds read low 1.01 | locus YDR001C, strain nth1, active compounds read low 0.995 | locus YDR069C, strain doa4, active compounds read low 0.973 | locus YDR101C, strain arx1, active compounds read low 1.04 | locus YDR137W, strain rgp1, active compounds read low 0.987 | locus YDR150W, strain NUM1, active compounds read low 0.998 | locus YDR159W, strain sac3, active compounds read low 0.952 | locus YDR162C, strain NBP2, active compounds read low 0.991 | locus YDR195W, strain ref2 0.951 | locus YDR297W, strain sur2, active compounds read low 0.995 | locus YDR318W, strain mcm21, active compounds read low 0.986 | locus YDR334W, strain swr1, active compounds read low 0.994 | locus YDR335W, strain msn5, active compounds read low 1 | locus YDR388W, active compounds read low 1.01 | locus YDR392W, strain spt3, active compounds read low 0.858 | locus YDR502C, strain sam2, active compounds read low 1.02 | locus YEL003W, strain gim4, active compounds read low 0.998 | locus YEL037C, strain rad23, active compounds read low 1 | locus YEL061C, strain CIN8 (second series), active compounds read low 0.992 | locus YEL061C, strain CIN8, active compounds read low 1.01 | locus YER015W, strain faa2, active compounds read low 0.989 | locus YER016W, strain bim1, active compounds read low 0.994 | locus YER110C, active compounds read low 1.01 | locus YER111C, strain swi4, active compounds read low 0.979 | locus YER155C, strain BEM2 (second series), active compounds read low 0.948 | locus YER155C, strain BEM2, active compounds read low 1.01 | locus YER167W, strain BCK2, active compounds read low 1 | locus YFR010W, strain ubp6, active compounds read low 1.01 | locus YGL078C, strain dbp3, active compounds read low 1.02 | locus YGL086W, strain mad1, active compounds read low 1.05 | locus YGL167C, strain pmr1, active compounds read low 0.986 | locus YGL173C, strain kem1, active compounds read low 0.984 | locus YGL227W, strain vid30, active compounds read low 0.985 | locus YGL240W, strain doc1, active compounds read low 0.966 | locus YGL248W, strain PDE1, active compounds read low 1 | locus YGL253W, strain hxk2, active compounds read low 1 | locus YGR135W, strain pre9, active compounds read low 0.968 | locus YGR252W, strain gcn5, active compounds read low 0.969 | locus YHR013C, strain ard1, active compounds read low 0.938 | locus YHR027C, strain rpn1, active compounds read low 0.998 | locus YHR030C, strain SLT2, active compounds read low 1.01 and 1.02 | locus YHR079C, strain IRE1 (second series), active compounds read low 1 | locus YHR079C, strain IRE1, active compounds read low 0.993 | locus YHR094C, strain hxt1, active compounds read low 1.01 | locus YHR129C, strain ARP1, active compounds read low 1.01 | locus YHR142W, strain chs7, active compounds read low 1.04 | locus YHR200W, strain rpn10, active compounds read low 1.01 | locus YIL066C, strain RNR3, active compounds read low 1.01 | locus YIL073C, strain SPO22, active compounds read low 1.01 | locus YIL125W, strain kgd1, active compounds read low 1.01 | locus YIR030C, strain dcg1, active compounds read low 1 | locus YJL092W, strain hpr5, active compounds read low 0.999 | locus YJL095W, strain BCK1 (second series), active compounds read low 0.998 | locus YJL095W, strain BCK1, active compounds read low 1.02 and 0.984 | locus YJL115W, strain asf1, active compounds read low 0.987 | locus YJL129C, strain trk1, active compounds read low 0.984 | locus YJL134W, strain LCB3, active compounds read low 0.997 | locus YJL154C, strain vps35, active compounds read low 0.992 | locus YJL164C, strain tpk1, active compounds read low 1 | locus YJL166W, strain qcr8, active compounds read low 0.99 | locus YJL168C, strain set2, active compounds read low 0.999 | locus YJL187C, strain SWE1 (second series), active compounds read low 1.03 | locus YJL187C, strain SWE1, active compounds read low 0.996
